Our source for the Percent Effect values is ChEMBL document CHEMBL3988442, “University of Dundee, Small-Polar-MMV Screening Library” (2021).

For some of these results: Results with a measured potency or affinity are listed apart.

What all share (parameters): scale not given: direction of the effect not stated beside the values
Experiment [1] has as its target Protein translocase subunit SecA (Escherichia coli (strain K12)) (UniProt P10408). Nature of the experiment: Assay to Identify E. coli SecA ATPase Inhibitors. The class given is functional. The note with it: 30 µM.
For experiment [2], the target named is T1, Ubiquitin-activating enzyme e1, putative (Leishmania donovani (strain BPK282A1)) (UniProt E9BSI1).
T1 sequence (whole entry): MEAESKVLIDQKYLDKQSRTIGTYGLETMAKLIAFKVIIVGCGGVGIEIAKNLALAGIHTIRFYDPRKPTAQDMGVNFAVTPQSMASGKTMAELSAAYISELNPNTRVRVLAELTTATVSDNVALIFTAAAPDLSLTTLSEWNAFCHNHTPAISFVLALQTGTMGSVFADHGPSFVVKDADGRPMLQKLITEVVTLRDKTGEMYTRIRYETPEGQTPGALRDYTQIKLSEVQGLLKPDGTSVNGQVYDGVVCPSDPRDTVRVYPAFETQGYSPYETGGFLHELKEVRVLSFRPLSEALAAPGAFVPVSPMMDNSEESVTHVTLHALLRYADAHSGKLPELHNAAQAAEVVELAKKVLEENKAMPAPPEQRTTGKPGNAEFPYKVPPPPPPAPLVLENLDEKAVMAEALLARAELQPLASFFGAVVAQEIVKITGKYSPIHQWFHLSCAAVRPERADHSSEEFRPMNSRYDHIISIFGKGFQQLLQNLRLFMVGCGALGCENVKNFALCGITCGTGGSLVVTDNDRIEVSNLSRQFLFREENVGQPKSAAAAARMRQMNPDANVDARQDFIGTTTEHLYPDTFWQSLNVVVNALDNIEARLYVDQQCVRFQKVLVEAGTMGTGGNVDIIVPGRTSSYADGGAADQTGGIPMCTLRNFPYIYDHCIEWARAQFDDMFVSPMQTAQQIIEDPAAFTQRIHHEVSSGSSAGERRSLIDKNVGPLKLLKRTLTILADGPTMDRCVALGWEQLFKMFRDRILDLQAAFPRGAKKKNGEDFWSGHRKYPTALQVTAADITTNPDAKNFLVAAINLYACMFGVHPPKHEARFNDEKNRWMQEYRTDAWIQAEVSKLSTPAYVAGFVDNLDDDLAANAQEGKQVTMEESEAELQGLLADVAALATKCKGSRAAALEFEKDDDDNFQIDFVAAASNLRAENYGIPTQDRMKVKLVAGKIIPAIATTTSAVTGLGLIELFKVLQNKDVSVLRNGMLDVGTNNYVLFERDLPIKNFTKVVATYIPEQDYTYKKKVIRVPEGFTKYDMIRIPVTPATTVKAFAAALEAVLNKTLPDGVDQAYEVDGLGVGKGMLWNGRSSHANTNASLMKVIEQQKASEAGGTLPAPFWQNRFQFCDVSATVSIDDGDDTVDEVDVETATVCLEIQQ
Nature of the experiment: Leishmania donovani Ubiquitin Activating Enzyme (LdE1). Format: functional. The note with it: 30 µM.

Experiment [3] deals with AMP-activated protein kinase, AMPK (Homo sapiens) (UniProt P54646+O43741+P54619+Q9UGJ0+Q9Y478+Q13131+Q9UGI9). The experiment is described as follows: AMP-dependent Kinase enzyme assay. An in vitro enzyme assay that detects ADP turnover that is directly proportional to AMPK activity. This uses naive AMPK that is activated during the assay with MK-8722. The settings on record: 30 µM. The class given is functional.

Experiment [4] addresses Sialic acid-binding Ig-like lectin 9 (Homo sapiens) (UniProt Q9Y336). The experiment is described as follows: Hs-Siglec9 ALPHAscreen SOP 20170721. The settings on record: 10 µM. On the technique in general: Alpha assays give light when donor and acceptor beads are brought close together.
The test system of a further experiment is Trypanosoma cruzi. Nature of the experiment: Trypanosoma cruzi phosphomannomutase and mannose-1-phosphate guanylyltransferase assay. The note with it: 10 µM. Format: functional.
For experiment [5], the target named is T2, Arginase-2, mitochondrial (Homo sapiens) (UniProt P78540).
T2 sequence (whole entry): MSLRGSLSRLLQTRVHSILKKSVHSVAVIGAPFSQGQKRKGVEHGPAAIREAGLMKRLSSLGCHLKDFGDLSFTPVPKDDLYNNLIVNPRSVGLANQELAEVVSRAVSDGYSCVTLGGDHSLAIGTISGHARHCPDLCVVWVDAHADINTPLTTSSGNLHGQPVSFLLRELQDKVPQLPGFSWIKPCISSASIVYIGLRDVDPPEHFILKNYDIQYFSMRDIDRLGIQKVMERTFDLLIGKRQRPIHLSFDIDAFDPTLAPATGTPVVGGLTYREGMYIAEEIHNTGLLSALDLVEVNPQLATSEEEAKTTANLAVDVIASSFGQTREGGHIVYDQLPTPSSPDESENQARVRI
Nature of the experiment: in vitro enzyme assay to detect the production of urea directly proportional to the activity of Arginase II. Note: in the data most compounds retested in dose-response had high values. Format: functional. The note with it: 33.3 µM.

Experiment [6] concerns the target T3, Proteasome subunit beta (Trypanosoma cruzi) (UniProt O96673).
T3 sequence (whole entry): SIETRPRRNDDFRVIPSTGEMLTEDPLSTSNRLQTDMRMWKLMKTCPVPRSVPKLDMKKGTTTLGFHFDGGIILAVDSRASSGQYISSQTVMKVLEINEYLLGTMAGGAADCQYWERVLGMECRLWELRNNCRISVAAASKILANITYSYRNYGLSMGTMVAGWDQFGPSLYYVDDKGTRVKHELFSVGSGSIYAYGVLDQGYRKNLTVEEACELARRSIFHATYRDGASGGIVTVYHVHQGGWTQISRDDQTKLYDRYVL
The experiment is described as follows: Trypanosoma cruzi proteasome chymotrypsin-like activity (TcProtChymo) assay. Note: in the data most compounds retested in dose-response had high values. Format: functional. The note with it: 9.37 µM.

The species entered for a further experiment is Homo sapiens. Nature of the experiment: To identify inhibition of the IFN signalling (Jak-Stat) pathway via expression of an eGFP reporter gene under the control of an IFN-stimulated response element (ISRE) containing MxA promoter. The class given is functional. The settings on record: 30 µM.
For experiment [7], the target named is T4, Tyrosyl-tRNA synthetase, putative (Trypanosoma cruzi (strain CL Brener)) (UniProt Q4DSP6).
T4 sequence (whole entry): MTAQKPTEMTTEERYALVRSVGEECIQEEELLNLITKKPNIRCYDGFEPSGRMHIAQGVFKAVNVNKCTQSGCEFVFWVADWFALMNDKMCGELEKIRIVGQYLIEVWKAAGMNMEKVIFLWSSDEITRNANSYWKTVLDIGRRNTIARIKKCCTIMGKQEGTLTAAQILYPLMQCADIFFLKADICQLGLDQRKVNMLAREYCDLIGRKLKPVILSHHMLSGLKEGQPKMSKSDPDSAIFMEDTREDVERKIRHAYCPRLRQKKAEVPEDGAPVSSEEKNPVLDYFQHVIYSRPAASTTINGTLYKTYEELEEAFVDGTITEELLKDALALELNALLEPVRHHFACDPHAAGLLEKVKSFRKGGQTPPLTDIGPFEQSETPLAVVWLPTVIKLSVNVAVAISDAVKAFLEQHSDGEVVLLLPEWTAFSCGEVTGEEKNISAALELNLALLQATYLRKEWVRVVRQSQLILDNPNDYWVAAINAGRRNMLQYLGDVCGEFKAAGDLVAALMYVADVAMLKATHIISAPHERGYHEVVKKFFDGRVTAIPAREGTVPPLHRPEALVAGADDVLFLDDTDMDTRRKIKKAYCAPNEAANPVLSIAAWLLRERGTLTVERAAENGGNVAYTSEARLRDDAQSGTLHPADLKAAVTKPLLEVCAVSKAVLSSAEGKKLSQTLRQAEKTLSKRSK
Nature of the experiment: Trypanosoma cruzi tyrosyl tRNA synthetase (TcYRS) _High Tyrosine SOP. Note: in the data most compounds retested in dose-response had high values. The note with it: 30 µM. Format: functional.

In experiment [8] the target is T4, Tyrosyl-tRNA synthetase, putative (Trypanosoma cruzi (strain CL Brener)). The experiment is described as follows: Trypanosoma cruzi tyrosyl tRNA synthetase (TcYRS) SOP. The settings on record: 30 µM. The class given is functional.
The target of experiment [9] is Chromo domain-containing protein 1 (Saccharomyces cerevisiae (strain ATCC 204508 / S288c) (Baker's yeast)) (UniProt P32657). Nature of the experiment: ScCHD-1 Enzyme Inhibition Assay. Note: in the data most compounds retested in dose-response had high values. The class given is functional. The settings on record: 30 µM.
Sequence of Chromo domain-containing protein 1 (Saccharomyces cerevisiae (strain ATCC 204508 / S288c) (Baker's yeast)) (P32657 whole entry, the tested form may be a part): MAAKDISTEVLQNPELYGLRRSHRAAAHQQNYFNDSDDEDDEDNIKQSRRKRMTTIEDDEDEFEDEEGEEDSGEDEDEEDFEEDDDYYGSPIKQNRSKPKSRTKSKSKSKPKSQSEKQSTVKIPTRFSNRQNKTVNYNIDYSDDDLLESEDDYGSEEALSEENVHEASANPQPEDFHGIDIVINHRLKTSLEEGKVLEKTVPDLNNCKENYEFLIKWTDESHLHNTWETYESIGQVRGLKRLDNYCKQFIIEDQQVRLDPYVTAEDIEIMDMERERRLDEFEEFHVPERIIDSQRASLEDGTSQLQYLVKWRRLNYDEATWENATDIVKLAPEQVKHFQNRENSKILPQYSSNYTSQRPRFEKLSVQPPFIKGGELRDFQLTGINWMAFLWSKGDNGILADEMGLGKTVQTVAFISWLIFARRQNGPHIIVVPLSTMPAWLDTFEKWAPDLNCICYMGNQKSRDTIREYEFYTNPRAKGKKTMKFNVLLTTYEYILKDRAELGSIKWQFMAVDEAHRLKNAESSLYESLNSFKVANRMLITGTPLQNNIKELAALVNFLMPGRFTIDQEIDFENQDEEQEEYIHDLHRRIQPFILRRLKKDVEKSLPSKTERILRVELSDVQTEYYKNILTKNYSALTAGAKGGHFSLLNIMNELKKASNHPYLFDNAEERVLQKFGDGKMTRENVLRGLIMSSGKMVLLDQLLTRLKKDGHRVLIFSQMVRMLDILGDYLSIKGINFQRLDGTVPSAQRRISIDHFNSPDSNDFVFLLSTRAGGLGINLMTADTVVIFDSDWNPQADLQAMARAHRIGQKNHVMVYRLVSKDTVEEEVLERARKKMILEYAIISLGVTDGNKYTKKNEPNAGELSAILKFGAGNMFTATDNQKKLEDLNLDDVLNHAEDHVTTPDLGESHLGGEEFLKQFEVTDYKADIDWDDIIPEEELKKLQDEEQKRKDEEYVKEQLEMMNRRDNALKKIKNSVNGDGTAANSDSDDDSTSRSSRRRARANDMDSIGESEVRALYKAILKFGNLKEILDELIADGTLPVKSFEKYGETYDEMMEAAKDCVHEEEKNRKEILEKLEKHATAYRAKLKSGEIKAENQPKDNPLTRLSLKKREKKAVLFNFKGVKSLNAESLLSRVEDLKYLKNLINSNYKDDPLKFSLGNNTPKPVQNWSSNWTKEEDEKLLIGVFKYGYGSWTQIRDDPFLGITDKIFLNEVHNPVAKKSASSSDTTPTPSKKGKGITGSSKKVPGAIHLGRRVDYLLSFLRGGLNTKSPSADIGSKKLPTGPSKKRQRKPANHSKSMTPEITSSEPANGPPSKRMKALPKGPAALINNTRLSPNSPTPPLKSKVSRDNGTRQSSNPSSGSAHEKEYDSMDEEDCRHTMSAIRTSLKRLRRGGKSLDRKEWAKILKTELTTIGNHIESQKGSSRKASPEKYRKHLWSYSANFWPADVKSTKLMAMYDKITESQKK

Sequence of Sialic acid-binding Ig-like lectin 9 (Homo sapiens) (Q9Y336 whole entry): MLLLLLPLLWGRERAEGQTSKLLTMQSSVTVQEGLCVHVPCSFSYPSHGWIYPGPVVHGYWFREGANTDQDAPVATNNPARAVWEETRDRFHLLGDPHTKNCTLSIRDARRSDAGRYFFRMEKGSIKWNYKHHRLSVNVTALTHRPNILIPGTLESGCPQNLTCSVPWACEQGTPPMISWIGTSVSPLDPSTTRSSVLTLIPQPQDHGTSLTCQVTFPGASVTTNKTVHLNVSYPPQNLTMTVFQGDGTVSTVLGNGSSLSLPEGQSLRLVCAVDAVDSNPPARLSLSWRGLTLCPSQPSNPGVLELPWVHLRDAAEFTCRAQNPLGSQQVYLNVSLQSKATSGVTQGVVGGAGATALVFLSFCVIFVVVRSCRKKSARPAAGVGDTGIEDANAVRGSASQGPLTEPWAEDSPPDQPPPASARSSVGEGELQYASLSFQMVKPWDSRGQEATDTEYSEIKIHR
Sequence of Protein translocase subunit SecA (Escherichia coli (strain K12)) (P10408 whole entry): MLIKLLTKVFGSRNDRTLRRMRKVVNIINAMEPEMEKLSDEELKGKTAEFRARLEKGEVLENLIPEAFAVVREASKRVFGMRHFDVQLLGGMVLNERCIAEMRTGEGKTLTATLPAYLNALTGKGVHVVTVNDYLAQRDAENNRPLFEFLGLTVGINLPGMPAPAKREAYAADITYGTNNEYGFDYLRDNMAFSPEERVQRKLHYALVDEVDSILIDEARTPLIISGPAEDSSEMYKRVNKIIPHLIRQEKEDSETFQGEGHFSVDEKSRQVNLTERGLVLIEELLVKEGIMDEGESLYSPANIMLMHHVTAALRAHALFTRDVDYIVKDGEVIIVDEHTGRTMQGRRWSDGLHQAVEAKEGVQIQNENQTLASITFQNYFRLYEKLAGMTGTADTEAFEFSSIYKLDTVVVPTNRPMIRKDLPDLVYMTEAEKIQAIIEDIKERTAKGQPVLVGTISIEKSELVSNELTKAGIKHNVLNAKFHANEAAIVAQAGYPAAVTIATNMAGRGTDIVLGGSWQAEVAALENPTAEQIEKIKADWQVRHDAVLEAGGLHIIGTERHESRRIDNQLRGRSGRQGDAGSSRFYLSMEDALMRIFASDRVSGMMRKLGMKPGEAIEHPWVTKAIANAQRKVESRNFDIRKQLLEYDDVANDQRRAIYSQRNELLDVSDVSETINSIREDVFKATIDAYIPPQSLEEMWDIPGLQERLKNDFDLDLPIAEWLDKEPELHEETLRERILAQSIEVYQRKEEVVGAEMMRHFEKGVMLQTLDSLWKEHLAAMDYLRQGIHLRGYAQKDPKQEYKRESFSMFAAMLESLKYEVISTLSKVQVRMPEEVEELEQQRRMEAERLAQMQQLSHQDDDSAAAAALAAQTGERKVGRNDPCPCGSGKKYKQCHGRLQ

`Cc1nccn1C1CCCN(C(=O)c2ccc3c(c2)nnn3C)C1` (stereo unspecified): the Percent Effect in experiment [1] is -3.52%; in experiment [2], 10.5%; in [3], -2.69%; in experiment [4] it was 0.191%; with Trypanosoma cruzi it was -4.95%; in experiment [5], 5.75%. The Percent Effect is 9.9% in experiment [6]; 3.52% in the experiment listed under Homo sapiens; 4.43% in experiment [7]; 6.17% in [8]; -4.12% in [9].

With `O=C(CCCc1ccc(F)cc1)N1C[C@@H](CN2CCOCC2)[C@@H](CO)C1`, the Percent Effect was -3.25% in experiment [1]; 8.22% in experiment [2]; -1.01% in experiment [3]; -3.8% in experiment [4]; -1.57% with Trypanosoma cruzi; 1.82% in [5]. The Percent Effect in experiment [6] is 13.7%; in the experiment filed under Homo sapiens it was -3.47%; in experiment [7], 7.53%; in experiment [8] it was 12.5%; in [9] it was -5.62%.

Turning to `CC(=O)NCCNC(=O)N(C)Cc1ccc2c(c1)OCCO2`, the Percent Effect is -3.01% in experiment [1]; 0% in experiment [2]; -0.74% in experiment [3]; -6.13% in experiment [4]; -4.92% in the experiment with Trypanosoma cruzi; 6.1% in experiment [5]. The Percent Effect is 1.79% in experiment [6]; 7.44% in the experiment filed under Homo sapiens; 4.95% in experiment [7]; 13.4% in [8]; -1.92% in [9].

In the case of `O=C(CN1CCCCC1Cn1cncn1)NC1CCN(C2CC2)CC1` (stereo unspecified), the Percent Effect in [1] was -0.975%; in experiment [2] it was -2.7%; in experiment [3], -4.13%; in experiment [4], 22.5%; in the experiment with Trypanosoma cruzi, 3.28%; in experiment [5] it was -1.43%. Also, the Percent Effect in experiment [6] was 5.86%; in the experiment filed under Homo sapiens, 2.27%; in [7], 2.65%; in experiment [8], 7.32%; in [9], -11.3%.

As to `CC(C(N)=O)N(C)CCCc1cc(-c2ccccc2)no1` (stereo unspecified), the Percent Effect in experiment [1] is -2.48%; in experiment [2], 13.5%; in [3], 3.69%; in [4], 0.652%; in the experiment with Trypanosoma cruzi, -9.75%; in experiment [5], -0.185%. Moreover, the Percent Effect in experiment [6] was 7.54%; in the experiment filed under Homo sapiens, 10.5%; in experiment [7], 5.94%; in experiment [8], 13.4%; in experiment [9], -3.63%.

Regarding `CCCNC(=O)C1CCN(Cc2csc(C(C)(C)C)n2)CC1`, the Percent Effect in experiment [1] is -0.61%; in experiment [2], 10.1%; in experiment [3], -4.65%; in [4] it was -1.57%; in the experiment with Trypanosoma cruzi, -4.44%; in experiment [5], 6.08%. Further, the Percent Effect was 6.63% in experiment [6]; 12.5% in the experiment filed under Homo sapiens; -0.493% in experiment [7]; 8.86% in experiment [8]; -6.15% in experiment [9].

Regarding `CCc1noc(C)c1C(=O)N1CCCC1c1c(C)nn(C)c1OC` (stereo unspecified), the Percent Effect in experiment [1] was -2.91%; in experiment [2], -2.53%; in [3] it was 2.09%; in experiment [4], 2.98%; with Trypanosoma cruzi, 2.36%; in [5] it was -3.42%. Besides, the Percent Effect in experiment [6] is -3.03%; in the experiment listed under Homo sapiens it was -17.3%; in experiment [7], 1.48%; in [8], 1.27%; in experiment [9], 0.826%.

With `O=C(NCCNc1cnccn1)C1CCN(C(=O)N2CCCC2)CC1`, the Percent Effect in experiment [1] is -3.3%; in experiment [2], 19%; in [3], -1.9%; in experiment [4], -1.57%; with Trypanosoma cruzi, -2.36%; in experiment [5] it was -5.81%. Further, the Percent Effect is 15.6% in experiment [6]; 8.62% in the experiment listed under Homo sapiens; -3.12% in [7]; 17.7% in experiment [8]; -23.5% in [9].

Take `CCn1nc(C)cc1C(=O)Nc1cc(F)ccc1OCC1CCCO1` (stereo unspecified): the Percent Effect in [1] is -3.27%; in [2], 2.6%; in [3], 19.7%; in experiment [4], 7.39%; in the experiment with Trypanosoma cruzi, 0.686%; in experiment [5], -0.21%. Further, the Percent Effect in experiment [6] is 9.78%; in the experiment listed under Homo sapiens, 34%; in experiment [7], 4.76%; in experiment [8], 9.41%; in [9], -11.3%.

On to `CC(C)n1c(C2CCCN(Cc3ccnn3C)C2)nc2ccccc21` (stereo unspecified), for which the Percent Effect is -5.27% in experiment [1]; 5.33% in [2]; 6.84% in [3]; 4.6% in experiment [4]; 6.5% in the experiment with Trypanosoma cruzi; -1.63% in experiment [5]. The Percent Effect was 6.78% in experiment [6]; 18.1% in the experiment listed under Homo sapiens; 2.13% in [7]; 14.1% in experiment [8]; -3.27% in experiment [9].

As to `C1CC1c1nsc(N2CCN(C3CC3)CC2)n1`, the Percent Effect in experiment [1] is -5.35%; in experiment [2] it was 13.7%; in [3], 2.89%; in experiment [4], 8.66%; in the experiment on Trypanosoma cruzi, 5.49%; in [5], 13.2%. Further, the Percent Effect in experiment [6] was 13.3%; in the experiment listed under Homo sapiens it was 12.3%; in experiment [7] it was 6.45%; in experiment [8], 15%; in experiment [9] it was -6.12%.
